PubChem BioAssay (Tox21)
Records with an inconclusive call do not appear. A call without a number means that no potency is given here. Active and inactive are the calls of the source. Calls come from the whole dose curve; as a rule, active = well fitted activation curve with a large enough effect in the repeat runs; inconclusive = weak or mixed curves; inactive = no such curve, though single readings can be large or run the other way.

Target: Aryl hydrocarbon receptor (Homo sapiens) (UniProt P35869)
Sequence (P35869 whole entry, looked up): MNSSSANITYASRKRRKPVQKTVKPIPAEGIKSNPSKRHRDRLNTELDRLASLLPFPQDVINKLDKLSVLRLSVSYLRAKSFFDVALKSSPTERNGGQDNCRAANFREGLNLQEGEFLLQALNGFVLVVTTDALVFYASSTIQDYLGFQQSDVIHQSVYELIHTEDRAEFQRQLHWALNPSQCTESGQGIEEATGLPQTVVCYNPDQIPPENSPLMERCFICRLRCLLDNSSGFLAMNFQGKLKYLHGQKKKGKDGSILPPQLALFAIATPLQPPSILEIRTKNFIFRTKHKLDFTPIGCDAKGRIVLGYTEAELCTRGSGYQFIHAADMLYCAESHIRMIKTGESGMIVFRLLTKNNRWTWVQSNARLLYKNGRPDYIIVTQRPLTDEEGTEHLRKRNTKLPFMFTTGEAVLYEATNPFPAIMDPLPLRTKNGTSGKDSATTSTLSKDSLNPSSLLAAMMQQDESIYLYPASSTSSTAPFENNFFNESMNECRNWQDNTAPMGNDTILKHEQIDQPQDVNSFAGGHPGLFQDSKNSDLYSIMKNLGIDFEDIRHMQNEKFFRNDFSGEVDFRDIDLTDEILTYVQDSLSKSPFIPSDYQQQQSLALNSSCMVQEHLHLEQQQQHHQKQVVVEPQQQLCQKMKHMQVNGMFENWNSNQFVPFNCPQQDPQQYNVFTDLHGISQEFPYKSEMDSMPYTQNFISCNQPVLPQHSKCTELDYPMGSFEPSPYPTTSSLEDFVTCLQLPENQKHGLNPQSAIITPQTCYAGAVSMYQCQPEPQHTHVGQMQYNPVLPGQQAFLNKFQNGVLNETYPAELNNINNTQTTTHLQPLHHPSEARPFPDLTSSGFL
Experiment: qHTS assay to identify small molecule that activate the aryl hydrocarbon receptor (AhR) signaling pathway (AID 743085); note: nearly all actives have a fitted effect of over 15% in size;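 for activation: HG2L7.5c1 human HepG2 liver cells with stably integrated DRE-driven firefly reporter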
Details: HepG2 AhR-luc (HG2L7.5c1), luciferase, 24 h; series mostly up to 70.3 µM
Source text: U.S. Tox21 Program National Center for Advancing Translational Sciences [NCATS] NIH Chemical Genomics Center [NCGC] U.S. Environmental Protection Agency [EPA] National Institutes of Environmental Health Sciences [NIEHS] National Toxicology Program [NTP] U.S. Food and Drug Administration [FDA] Tox21 Assay overview: The Aryl hydrocarbon Receptor (AhR), a member of the family of basic helix-loop-helix transcription factors, is crucial to adaptive responses to environmental changes. AhR mediates cellular responses to environmental pollutants such as aromatic hydrocarbons through induction of phase I and II enzymes but also interacts with other nuclear receptor signaling pathways. A cell based HepG2-AhR-luc assay (HG2L7.5c1 cell line, developed by Dr. Michael S. Denison, University of California at Davis, was used to assess the activation of AhR. HepG2 (human hepatocellular carcinoma) cells were stably transfected with an Ah receptor-responsive firefly luciferase reporter gene plasmid containing 20 dioxin responsive elements and luciferase reporter gene. Increased luciferase activity can be used to identify the compounds that induce AhR activation.
Tox21 Assay Protocol Summary: 4000 cells in 5 uL/well were dispensed into white wall/solid bottom 1536-well plates using a Multidrop Combi (Thermo Fisher Scientific Inc., Waltham, MA) dispenser. After the assay plates were incubated at 37C for 5 h, 23 nL of compound or DMSO vehicle was transferred to the assay plates by a pintool station (Kalypsys, San Diego, CA). The plates were incubated at 37C for 24 hr. After 1 ul/well of CellTiter-Fluor reagent (Promega, Madison, WI) was added into the assay plates using a Flying Reagent Dispenser (FRD) (Aurora Discovery, CA), the assay plates were incubated at 37C for 30 min. The fluorescence intensity in the plates was measured using a ViewLux plate reader (PerkinElmer, Shelton, CT), followed by the addition of 4 uL of ONE-Glo Luciferase Assay reagent (Promega) using an FRD (Aurora Discovery). After the assay plates were incubated at room temperature for 30 min, luminescence intensity was measured using a ViewLux plate reader (Perkin Elmer).
Potency is the fitted concentration of half-maximal effect.

SMILES	Potency
O[C@H]1[C@H]2[C@H](O)CCCN2C[C@H]1O	inactive
c1ccc(C2(c3ccccc3)CC2C2=NCCN2)cc1 (stereo not given)	inactive
CCCCCCCCCC(=O)O[C@H]1CC[C@H]2[C@@H]3CCC4=CC(=O)CC[C@]4(C)[C@H]3CC[C@]12C	inactive
COc1ccc2c(c1)C13CCCC[C@@H]1C(C2)N(C)CC3 (stereo not given in full)	inactive
Nc1cccc(C(F)(F)F)c1	inactive
C=CC[C@]1(O)CC[C@H]2[C@@H]3CCC4=CCCC[C@@H]4[C@H]3CC[C@@]21C	inactive
O=C(O)CCCO	inactive
O=P1(N(CCCl)CCCl)NC(OO)CCO1 (stereo not given)	inactive
CC(=O)OC1CN2CCC1CC2 (stereo not given)	inactive
[2H]C([2H])([2H])[C@H](N)Cc1ccccc1	inactive
C[C@]12C[C@H]3S[C@H]3C[C@@H]1CC[C@@H]1[C@@H]2CC[C@]2(C)[C@@H](O)CC[C@@H]12	inactive
CC1(C)S[C@@H]2[C@H](N)C(=O)N2[C@H]1C(=O)O	inactive
CCON=O	inactive
C=CCOc1c(Br)cc(C(C)(C)c2cc(Br)c(OCC=C)c(Br)c2)cc1Br	inactive
O=C1OC2(c3cc(Br)c(O)cc3Oc3c2cc(Br)c(O)[c]3[Hg])c2ccccc21 (stereo not given)	inactive
Fc1c(F)c(F)c(Br)c(F)c1F	inactive
CCCCCc1cc(O)c2c(c1)OC(C)(C)c1ccc(C)cc1-2	3.35 µM (active)
CC(CCl)OP(=O)(OC(C)CCl)OC(C)CCl (stereo not given)	inactive
CN(C)[C@H](Cc1ccccc1)c1ccccc1	inactive
C[C@@H](Cc1ccccc1)N(C)C	inactive

SMILES	Potency
C[C@H]1CC[C@]2(NC1)O[C@H]1C[C@H]3[C@@H]4CC[C@H]5C[C@@H](O)CC[C@]5(C)[C@H]4CC[C@]3(C)[C@H]1[C@@H]2C	inactive
O=C1OC(=O)c2c(Cl)c(Cl)c(Cl)c(Cl)c21	inactive
CCC(C)(S(=O)(=O)CC)S(=O)(=O)CC	inactive
ClC(Cl)(Cl)c1ccc(C(Cl)(Cl)Cl)cc1	inactive
O=C1CCO1	inactive
CCCCC(CC)COC(=O)CCCCC(=O)OCC(CC)CCCC (stereo not given)	inactive
Cc1ccc(N)c([N+](=O)[O-])c1	inactive
COC(=O)[C@H]1[C@@H](OC(=O)c2ccccc2)C[C@@H]2CC[C@H]1N2C	inactive
Cc1cccc([N+](=O)[O-])c1C	inactive
COC1=CC=C2[C@H]3Cc4ccc(OC)c5c4[C@@]2(CCN3C)[C@H]1O5	inactive
O=C1Nc2ccc(Cl)cc2C(c2ccccc2Cl)=NC1O (stereo not given)	inactive
CC(C)(C)c1cc(C(C)(C)C)c(O)c(C(C)(C)C)c1	inactive
CC(C)[C@@]1(NC(=O)[C@@H]2C[C@@H]3c4cccc5[nH]cc(c45)C[C@H]3N(C)C2)O[C@@]2(O)[C@@H]3CCCN3C(=O)[C@H](Cc3ccccc3)N2C1=O	inactive
O=C1CN(O)C(c2ccccc2)=c2cc(Cl)ccc2=N1	inactive
C[C@@H]1[C@H](O)[C@@H](C)/C=C/C=C/CC/C=C/C=C/C=C/C=C/[C@H](O[C@H]2O[C@@H](C)[C@H](O)[C@@H](N)[C@H]2O)CC2O[C@](O)(C[C@@H](O)[C@H](O)CC[C@@H](O)C[C@@H](O)C[C@@H](O)CC(=O)O[C@H]1C)C[C@H](O)[C@H]2C(=O)O	inactive
CCCCCCC(=O)O[C@H]1CC[C@H]2[C@@H]3CC[C@H]4CC(=O)C=C(C)[C@]4(C)[C@H]3CC[C@]12C	inactive
NCC(O)c1cccc(O)c1 (stereo not given)	inactive
CNC(=O)Oc1ccc2c(c1)[C@]1(C)CCN(C)[C@@H]1N2C	inactive
CNc1ccccc1	inactive
Oc1cc[c]([Hg][Cl])cc1	inactive
